This is an account of results in PubChem BioAssay (NCATS).

Results filed as inconclusive are left out. A number with no mark means an inactive call. Active and inactive are the calls of the source. Calls come from the whole dose curve; as a rule, active = well fitted curve in the direction sought with a large enough effect; inconclusive = small, poorly fitted or top-dose-only effect, or another doubt; inactive = no such curve, though single readings can be large; an effect the other way counts as inactive or inconclusive.

Test [1] can be described thus: Quantitative High-Throughput drug screen in 47 multiple myeloma cell lines against the NCATS MIPE library collection: KMS28PE_JCRB cell viability assay (AID 1918983). Note: nearly all actives have a fitted effect of over 35% in size. Note: potency is the fitted concentration of half-maximal effect. The essentials: (§1)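 500 cells/well per myeloma line exposed to pinned MIPE 4.0 compounds for 48 h at 37 °C, 5% CO2. Viability read as ATP by CellTiter-Glo luminescence, normalised to DMSO-only (100%) and media-only (0%) wells.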

Test [2] in a line: Quantitative High-Throughput drug screen in 47 multiple myeloma cell lines against the NCATS MIPE library collection: OPM1_PLB cell viability assay (AID 1918989). Note: nearly all actives have a fitted effect of over 40% in size. Note: potency is the fitted concentration of half-maximal effect. The essentials:
as §1

Test [3] in a line: Quantitative High-Throughput drug screen in 47 multiple myeloma cell lines against the NCATS MIPE library collection: XG1_PLB cell viability assay (AID 1919866). Note: nearly all actives have a fitted effect of over 35% in size. Note: potency is the fitted concentration of half-maximal effect. The essentials:
as §1

A short description of test [4]: Quantitative High-Throughput drug screen in 47 multiple myeloma cell lines against the NCATS MIPE library collection: VP6_DJ cell viability assay (AID 1919867). Note: nearly all actives have a fitted effect of over 40% in size. Note: potency is the fitted concentration of half-maximal effect. The method, boiled down: as §1
Test [5] in a line: Quantitative High-Throughput drug screen in 47 multiple myeloma cell lines against the NCATS MIPE library collection: UTMC2_PLB cell viability assay (AID 1919868). Note: nearly all actives have a fitted effect of over 55% in size. Note: potency is the fitted concentration of half-maximal effect. As to conditions: CellTiter-Glo ATP luminescence, 48 h; viability (% of DMSO control): at 45.8 µM (top of the series). The essentials: as §1
(ATP-based viability assays read luminescence as a measure of living cells.)

Test [6] in a line: Quantitative High-Throughput drug screen in 47 multiple myeloma cell lines against the NCATS MIPE library collection: PE2_PLB cell viability assay (AID 1919869). Note: nearly all actives have a fitted effect of over 35% in size. Note: potency is the fitted concentration of half-maximal effect. The essentials: as §1
The nature of test [7]: Quantitative High-Throughput drug screen in 47 multiple myeloma cell lines against the NCATS MIPE library collection: PCM6_Riken cell viability assay (AID 1919870). Note: nearly all actives have a fitted effect of over 30% in size. Note: potency is the fitted concentration of half-maximal effect. The essentials:
as §1

Test [8] can be described thus: Quantitative High-Throughput drug screen in 47 multiple myeloma cell lines against the NCATS MIPE library collection: OPM2_DSMZ cell viability assay (AID 1919872). Note: nearly all actives have a fitted effect of over 30% in size. Note: potency is the fitted concentration of half-maximal effect. The method, boiled down: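 Luminescent ATP measurement with CellTiter-Glo gives viability, scaled between DMSO-only wells (100%) and media-only wells (0%). Cells, 500 per well, faced library compounds for 48 hours at 37C.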

Test [9] in a line: Quantitative High-Throughput drug screen in 47 multiple myeloma cell lines against the NCATS MIPE library collection: KMS11_JCRBsus cell viability assay (AID 1919873). Note: nearly all actives have a fitted effect of over 50% in size. Note: potency is the fitted concentration of half-maximal effect. The essentials: as §1
Test [10] can be described thus: Quantitative High-Throughput drug screen in 47 multiple myeloma cell lines against the NCATS MIPE library collection: KMS28BM_JCRB cell viability assay (AID 1919874). Note: nearly all actives have a fitted effect of over 35% in size. Note: potency is the fitted concentration of half-maximal effect. The essentials:
as §1

Test [11] is described as follows: Quantitative High-Throughput drug screen in 47 multiple myeloma cell lines against the NCATS MIPE library collection: OCIMY5_PLB cell viability assay (AID 1918988). Note: nearly all actives have a fitted effect of over 65% in size. Note: potency is the fitted concentration of half-maximal effect. The method, boiled down: as §1
Test [12] can be described thus: Quantitative High-Throughput drug screen in 47 multiple myeloma cell lines against the NCATS MIPE library collection: SKMM1_PLB cell viability assay (AID 1919863). Note: nearly all actives have a fitted effect of over 35% in size. Note: potency is the fitted concentration of half-maximal effect. As to conditions: SKMM1 myeloma viability, CellTiter-Glo ATP, 48 h; viability: active compounds read low. The method, boiled down:
as §1

Test [13] can be described thus: Quantitative High-Throughput drug screen in 47 multiple myeloma cell lines against the NCATS MIPE library collection: KMS34_JCRB cell viability assay (AID 1918985). Note: nearly all actives have a fitted effect of over 40% in size. Note: potency is the fitted concentration of half-maximal effect. The method, boiled down:
as §1

A short description of test [14]: KB-8-5-11 P-gp reporter qHTS against the NCATS DSHEA and TCM libraries (AID 1919977). Note: 0% is about no effect. The essentials:
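CellTiter-Glo luminescence measured viability after ~72 h exposure (37C, 5% CO2) of KB-8-5-11 cervical adenocarcinoma cells overexpressing P-gp. Colchicine was omitted during assay. Substances were tested as titrations.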
(qHTS replaces the single test concentration by a dilution series.)

`COc1ccc(C(=O)c2c(C)n(CCN3CCOCC3)c3ccccc23)cc1`: the Potency result in [1], in test [2], in test [3], in test [4], in [5] and in [6] was “inactive” in each case. In addition, the Potency result in test [7], in [8], in test [9] and in test [10] was “inactive” throughout.

For `Cn1c(CCCC(=O)O)nc2cc(N(CCCl)CCCl)ccc21`, the Potency in test [1] was 7.43 µM (active); in test [11], 8.33 µM (active); in test [3], 14.8 µM (active); in test [6] it was 8.33 µM (active). For the same compound, the Potency entry in test [2], in [4], in [9] and in [10] was “inactive” throughout.

On to `NCC1(CC(=O)O)CCCCC1`, for which the Potency entry in test [1], in test [2], in test [6], in test [8], in [9] and in [10] was “inactive” throughout. Also, in test [12], the viability – broadly, a read-out of living cells in per cent, often relative to untreated cells – was 140%. Also, the Potency in test [7] was 16.6 µM (active).

As to `COc1ccc(C(CN(C)C)C2(O)CCCCC2)cc1` (configuration not stated), the Potency entry in [13], in test [2], in test [5], in [6], in test [8] and in test [9] was “inactive” each time.

With `O=c1c(O)c(-c2ccc(O)c(O)c2)oc2cc(O)cc(O)c12`, the result in [14] was inactive.

With `O=C(O)C(=O)c1cn(Cc2ccccc2)c2ccc(-c3ccc(OC(F)(F)F)cc3)cc12`, the Potency in [1] was 3.32 µM (active); in test [12], 3.72 µM (active); in test [3], 9.35 µM (active); in [7] it was 16.6 µM (active). Moreover, the Potency result in test [13], in test [2], in test [8] and in test [10] was “inactive” each time.

For the compound `CNC(=O)c1ccc(N2C(=S)N(c3ccc(C#N)c(C(F)(F)F)c3)C(=O)C23CCC3)cc1F`, the Potency result in test [1], in test [8], in test [9] and in test [10] was “inactive” throughout. The Potency in test [11] was 1.32 µM (active); in test [3], 1.32 µM (active); in test [4] it was 8.33 µM (active); in test [6], 9.35 µM (active); in test [7], 7.43 µM (active).

Take `CN1CCN(C(=O)O[C@H]2c3nccnc3C(=O)N2c2ccc(Cl)cn2)CC1`: the Potency entry in test [13], in test [2], in test [3], in test [4], in test [6] and in [7] was “inactive” in each case. Moreover, the Potency result in test [8], in test [9] and in [10] was “inactive” throughout. The viability (% of DMSO control) in test [5] was 181% (active).

As to `CC1=C2C[C@@H]3[C@@H](CC=C4C[C@@H](O)CC[C@@]43C)[C@@H]2CC[C@]12O[C@H]1C[C@H](C)CN[C@H]1[C@H]2C`, the Potency result in test [13], in test [3], in test [6], in test [7], in [8] and in test [10] was “inactive” throughout. Moreover, the Potency in [11] was 11.8 µM (active); in test [2] it was 0.0469 µM (active).

Regarding `C[C@@H]1[C@@H](C(=O)C[C@H]2O[C@@H]3O[C@]4(C)CC[C@@H]5[C@H](C)CC[C@@H]([C@H]2C)[C@@]35OO4)O[C@@H]2O[C@]3(C)CC[C@H]4[C@H](C)CC[C@@H]1[C@@]24OO3`, the Potency in [1] was 0.418 µM (active); in [13], 0.235 µM (active); in test [11], 0.332 µM (active); in test [2], 0.418 µM (active); in test [12], 0.743 µM (active); in test [5] it was 0.166 µM (active). The values for the Potency in test [6] and in test [8] were 0.264 µM (active) and 0.372 µM (active), respectively.

As to `Cc1cc(SCc2sc(-c3ccc(C(F)(F)F)c(F)c3)nc2C)ccc1OCC(=O)O`, the Potency was 13.2 µM (active) in [11], 20.9 µM (active) in test [2], 26.4 µM (active) in [6] and 20.9 µM (active) in test [7]. Further, in test [8], the Potency entry is “inactive”.

`CC(C)CC(N(C)C)C1(c2ccc(Cl)cc2)CCC1` (configuration not stated): the Potency result in test [13], in [2], in [6] and in test [8] was “inactive” each time. For the same compound, in test [9], the Potency was 18.7 µM (active).

Consider `CNC(=O)N1N=C(c2ccc(N)cc2)c2cc3c(cc2CC1C)OCO3` (configuration not stated), for which the Potency is 4.69 µM (active) in [1]; 3.72 µM (active) in test [11]; 4.69 µM (active) in [2]; 5.26 µM (active) in test [12]; 2.64 µM (active) in test [4]; 7.43 µM (active) in [6]. Moreover, the Potency in [7] is 13.2 µM (active).

For the compound `COC[C@@H](NC(C)=O)C(=O)NCc1ccccc1`, the Potency entry in test [1], in test [13], in test [11], in test [2], in test [3] and in test [4] was “inactive” throughout. Further, the Potency result in test [7], in [8], in test [9] and in test [10] was “inactive” each time. Moreover, the viability in test [12] is 103%.

With `CN(C)CCc1ccc(O)cc1`, the Potency entry in test [1], in test [13], in test [11], in [2], in test [3] and in test [7] was “inactive” in each case. The Potency entry in [8] and in test [9] was “inactive” throughout. The viability in [12] is 107%. The results for the Potency in test [4] and in test [6] were 6.62 µM (active) and 9.35 µM (active), respectively.

As to `O=P1(NCCCl)OCCCN1CCCl` (configuration not stated), the Potency in test [11] is 18.7 µM (active); in test [2] it was 16.6 µM (active); in test [4], 6.62 µM (active). For the same compound, the Potency entry in [7] and in [8] was “inactive” in each case.

Consider `Cn1cc(C2=C(c3cn(C4CCN(Cc5ccccn5)CC4)c4ccccc34)C(=O)NC2=O)c2ccccc21`, for which the Potency is 10.5 µM (active) in test [13]; 7.43 µM (active) in test [11]; 16.6 µM (active) in test [2]; 5.26 µM (active) in test [3]; 11.8 µM (active) in test [4]; 8.33 µM (active) in test [6]. The Potency in test [7] was 9.35 µM (active). Moreover, the viability in test [12] was 86.1%. Further, the Potency entry in test [10] is “inactive”.

Take `N[C@@H](Cc1ccc(N(CCCl)CCCl)cc1)C(=O)O`: the Potency in test [1] is 16.6 µM (active); in test [13], 16.6 µM (active); in [11] it was 9.35 µM (active); in test [2], 13.2 µM (active); in [12], 26.4 µM (active); in test [3], 7.43 µM (active). In addition, the Potency in test [4] was 11.8 µM (active); in test [5], 0.935 µM (active); in [6] it was 3.32 µM (active); in test [7] it was 3.72 µM (active); in [8], 18.7 µM (active); in [9] it was 23.5 µM (active). Further, in test [10], the Potency is 23.5 µM (active).
